Test results from PubChem BioAssay (NCATS).
Results filed as inconclusive are left out. Entries that show only a call come without a potency. A number with no mark means an inactive call. Active and inactive are the calls of the source. The call rests on the fitted dose curve; in most records, active means well fitted curve in the direction sought with a large enough effect; inconclusive means small, poorly fitted or top-dose-only effect, or another doubt; inactive means no such curve, though single readings can be large; an effect the other way counts as inactive or inconclusive.

Assays:
[1] = target: Rap guanine nucleotide exchange factor 3 (Homo sapiens) (UniProt O95398); assay: Confirmatory qHTS for agonist of cAMP-regulated guanine nucleotide exchange factor 3 (EPAC1) (AID 1645881); further: nearly all actives have a fitted effect of over 75% in size; further: potency means the concentration at half of the fitted maximal effect;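 on activation: EPAC1 catalysed release of BODIPY-GDP from Rap1B seen as fluorescence loss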
[2] = target: Rap guanine nucleotide exchange factor 4 (Homo sapiens) (UniProt Q8WZA2); assay: Confirmatory qHTS for agonist of cAMP-regulated guanine nucleotide exchange factor 4 (EPAC2) (AID 1645884);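 further: nucleotide exchange releases bodipy-GDP from Rap1 and this lowers its fluorescence; nearly all actives have a fitted effect of over 65% in size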
[3] = target: Rap guanine nucleotide exchange factor 4 (Homo sapiens) (UniProt Q8WZA2); assay: Confirmatory qHTS for antagonist of cAMP-regulated guanine nucleotide exchange factor 4 (EPAC2) (AID 1645885); further: nearly all actives have a fitted effect of over 25% in size; further: potency means the concentration at half of the fitted maximal effect
[4] = target: Rap guanine nucleotide exchange factor 3 (Homo sapiens) (UniProt O95398); assay: Counterscreen qHTS for antagonist of cAMP-regulated guanine nucleotide exchange factor 3 (EPAC1) (AID 1645888);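 further: fluorescence loss as bound BODIPY-GDP is released from Rap1B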
Outline: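 Rap1B-BODIPY-GDP 250 nM + GDP 50 uM; cpds 7-pt, final 9.74 nM–152 uM (activator mode) or from 7.32 nM upwards (inhibitor mode); RT; FI 480/540 nm at 5 and 30 min, then ± cAMP, reread.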

Rap guanine nucleotide exchange factor 3 (Homo sapiens), sequence (O95398 whole entry, looked up): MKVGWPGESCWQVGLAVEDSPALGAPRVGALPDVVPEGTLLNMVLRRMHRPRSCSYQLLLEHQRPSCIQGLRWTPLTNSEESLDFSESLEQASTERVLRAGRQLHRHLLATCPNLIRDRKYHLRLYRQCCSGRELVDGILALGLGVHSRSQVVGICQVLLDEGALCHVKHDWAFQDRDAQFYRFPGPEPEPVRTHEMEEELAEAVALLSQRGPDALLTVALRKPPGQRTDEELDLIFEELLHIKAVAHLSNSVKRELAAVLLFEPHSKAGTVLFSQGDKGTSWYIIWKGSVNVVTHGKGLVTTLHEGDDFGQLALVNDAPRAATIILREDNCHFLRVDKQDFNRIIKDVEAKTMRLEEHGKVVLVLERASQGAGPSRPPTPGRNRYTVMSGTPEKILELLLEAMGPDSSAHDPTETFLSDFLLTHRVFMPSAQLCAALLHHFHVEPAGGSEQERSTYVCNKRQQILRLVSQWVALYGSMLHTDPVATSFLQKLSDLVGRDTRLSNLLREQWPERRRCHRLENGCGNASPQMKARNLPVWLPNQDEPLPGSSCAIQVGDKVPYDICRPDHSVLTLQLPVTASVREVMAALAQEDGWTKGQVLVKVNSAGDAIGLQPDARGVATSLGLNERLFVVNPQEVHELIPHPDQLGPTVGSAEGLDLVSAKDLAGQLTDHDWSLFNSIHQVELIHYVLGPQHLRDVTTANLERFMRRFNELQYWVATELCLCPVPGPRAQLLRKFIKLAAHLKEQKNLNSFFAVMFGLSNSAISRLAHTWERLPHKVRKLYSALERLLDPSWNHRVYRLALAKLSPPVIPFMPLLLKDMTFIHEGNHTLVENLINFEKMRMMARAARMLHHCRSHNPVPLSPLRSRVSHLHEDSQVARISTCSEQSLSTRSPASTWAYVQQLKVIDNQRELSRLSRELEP
Rap guanine nucleotide exchange factor 4 (Homo sapiens), sequence (Q8WZA2 whole entry, looked up): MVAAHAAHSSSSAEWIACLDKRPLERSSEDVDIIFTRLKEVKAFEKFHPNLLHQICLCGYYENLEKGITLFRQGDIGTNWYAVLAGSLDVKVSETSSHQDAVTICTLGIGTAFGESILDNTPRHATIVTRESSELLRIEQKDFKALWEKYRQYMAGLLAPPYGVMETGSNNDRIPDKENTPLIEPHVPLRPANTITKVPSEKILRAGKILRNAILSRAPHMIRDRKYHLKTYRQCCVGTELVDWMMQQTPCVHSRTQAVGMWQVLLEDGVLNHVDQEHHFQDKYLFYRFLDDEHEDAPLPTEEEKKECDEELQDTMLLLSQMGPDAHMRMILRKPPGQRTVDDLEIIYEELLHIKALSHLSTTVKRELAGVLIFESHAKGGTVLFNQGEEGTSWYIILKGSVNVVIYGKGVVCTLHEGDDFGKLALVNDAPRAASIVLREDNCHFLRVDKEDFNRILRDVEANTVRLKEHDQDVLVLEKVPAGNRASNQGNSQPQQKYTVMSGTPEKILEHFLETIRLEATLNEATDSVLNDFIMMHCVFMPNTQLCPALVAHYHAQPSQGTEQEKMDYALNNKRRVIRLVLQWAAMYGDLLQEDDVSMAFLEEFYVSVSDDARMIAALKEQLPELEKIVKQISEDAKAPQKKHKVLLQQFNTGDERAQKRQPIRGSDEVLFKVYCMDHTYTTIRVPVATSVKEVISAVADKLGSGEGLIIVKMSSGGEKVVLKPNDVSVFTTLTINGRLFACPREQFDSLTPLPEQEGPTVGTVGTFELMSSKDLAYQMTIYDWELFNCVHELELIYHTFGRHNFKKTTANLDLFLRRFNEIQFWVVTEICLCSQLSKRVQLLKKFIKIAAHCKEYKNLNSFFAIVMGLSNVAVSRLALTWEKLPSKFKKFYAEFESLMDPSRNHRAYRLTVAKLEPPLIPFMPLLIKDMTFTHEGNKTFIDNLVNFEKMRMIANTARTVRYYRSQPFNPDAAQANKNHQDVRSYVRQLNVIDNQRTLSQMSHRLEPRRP

SMILES	Potency [1]	Potency [2]	Potency [3]	activation [2]	activity change, negative = inhibition [4]	Potency [4]	outcome [3]
CCC1=NN2C(=N)/C(=C/c3ccc(OS(=O)(=O)c4ccccc4)cc3)C(=O)N=C2S1	inactive	inactive	inactive				
Cc1ccc(N=C2NC(=O)/C(=C/C=C/c3ccco3)S2)cc1	inactive	inactive	inactive				
COc1cc(CNc2ccc(O)cc2)cc(Br)c1OCc1ccccc1F	inactive		inactive	0.373% [at 17.1 µM, percent relative to cAMP agonist control]			
O=C1NC[C@@H](Cc2cccc3ccccc23)N(CCc2cc(C(F)(F)F)cc(C(F)(F)F)c2)C1=O	inactive	inactive	inactive				
Cc1nc2c(OCc3ccc(OC(F)F)cc3)cccn2c1N(C)C(=O)CCC1CCCC1	inactive	inactive	26.9 µM (active)				
Oc1ccc(N=Cc2ccc(OCc3ccccc3)cc2)cc1	inactive		inactive	11.9% [at 17.1 µM, percent relative to cAMP agonist control]			
CC(C)C[C@H]1COCCS(=O)(=O)N1Cc1cccc(C(F)(F)F)c1	inactive	inactive	inactive				
CC(NS(=O)(=O)OCC(Cl)(Cl)Cl)c1ccc(C(C)(C)C)cc1 (stereo not drawn)	inactive		inactive	4.78% [at 17.1 µM, percent relative to cAMP agonist control]			
Cn1c(N)c(C(=O)COC(=O)CCCOc2ccc(Cl)cc2Cl)c(=O)n(C)c1=O	inactive	inactive	37.9 µM (active)				
C#CCN(Cc1nc(N2CCOCC2)c2ccc(Cl)cc2n1)Cc1ccco1	inactive	inactive	17.5 µM (active)				
Cc1ccc(C)n1-c1nn(S(=O)(=O)c2ccccc2)c2cccc(F)c12	inactive	inactive	13.5 µM (active)				
OCCCNc1ncnc2oc(-c3ccccc3)c(-c3ccccc3)c12	inactive		inactive	0.534% [at 17.1 µM, percent relative to cAMP agonist control]	-6.04% [at 30.8 µM]		
NC(=O)C1CCN(C(=O)c2ccc3c(=O)n(Cc4cccc(Br)c4)c(=S)[nH]c3c2)CC1	inactive		inactive	7.22% [at 17.1 µM, percent relative to cAMP agonist control]			
COc1ccc(NC(=O)Cn2ncc(Cl)c(Cl)c2=O)cc1S(=O)(=O)N1CCOCC1	inactive		inactive	-6.12% [at 17.1 µM, percent relative to cAMP agonist control]	1.4% [at 30.8 µM]		
CCc1ccc(/C=C2\SC(=S)N(CCCC(=O)Nc3ccccc3C(=O)O)C2=O)cc1	inactive		inactive	7.93% [at 17.1 µM, percent relative to cAMP agonist control]	0.611% [at 30.8 µM]		
COc1ccc(S(=O)(=O)N2CCCCC2)cc1NC(=O)c1c(F)cccc1Cl	inactive	inactive	inactive				
CCOC(=O)c1cc2c(=O)n3ccccc3nc2n(Cc2ccco2)c1=NC(=O)c1c(F)cccc1Cl	inactive	inactive	inactive			inactive	
O=S1(=O)CCOC[C@H](CC2CCCCC2)N1Cc1cccc(C(F)(F)F)c1	inactive		inactive	4.69% [at 17.1 µM, percent relative to cAMP agonist control]			
COc1ccc(CC(=O)NCc2ccc3c(c2)CCN3C(=O)c2ccc(Cl)cc2)cc1OC	inactive	inactive	inactive			inactive	
CN1CCN(c2cc(N3CCN(C(=O)c4ccco4)CC3)c3c4c(onc24)-c2ccccc2C3=O)CC1	inactive	inactive	inactive			inactive	
O=C(O)CC/C(=C/c1cccc(NC(=O)c2ccccc2Cl)c1)c1nc2ccccc2s1	100 µM (active)	inactive	inactive			inactive	
Cc1ccc(C)c(N2CCN(C(=O)c3ccc4c(=O)n5c(nc4c3)CCCCC5)CC2)c1	inactive		inactive	5.24% [at 17.1 µM, percent relative to cAMP agonist control]	-18% [at 30.8 µM]		
CC(=O)Nc1ccc(NC(=S)NC(=O)/C=C/c2ccco2)cc1	inactive	inactive	inactive			inactive	
C=C(C)COc1ccc(-c2[nH]ncc2-c2ccccc2OC)c(O)c1	inactive		inactive	16.3% [at 17.1 µM, percent relative to cAMP agonist control]			
Nc1ccc2c(c1)C(=O)C(=O)c1ccccc1-2	inactive	inactive	inactive			inactive	

SMILES	Potency [1]	Potency [2]	Potency [3]	activation [2]	activity change, negative = inhibition [4]	Potency [4]	outcome [3]
CN(C)S(=O)(=O)N(CC(=O)NCCSc1ccc(Cl)cc1)c1ccccc1	inactive	inactive	inactive				
CCOc1ccccc1Oc1ncnc2c1oc1ccccc12	inactive	inactive				inactive	inactive [at 12.7 µM]
Fc1ccc(/C=C2\CCCC3=C2Nc2ncnn2C3c2ccc(F)cc2)cc1 (stereo not drawn)	inactive		inactive	4.94% [at 17.1 µM, percent relative to cAMP agonist control]	-4.64% [at 30.8 µM]		
COC(=O)c1ccc2c(=O)n(CCCCCC(=O)N3CCN(c4cc(C)ccc4C)CC3)c(=O)[nH]c2c1	inactive	inactive	inactive				
CC(=O)C(=Cc1ccc(Cl)cc1)C(=O)c1ccccc1	inactive	inactive	inactive			inactive	
COCCCNC(=O)C[C@@H]1C[C@@]2(C(=O)OC)CCCCC=C2N(Cc2cccc3ccccc23)C1=O	inactive		inactive	3.32% [at 17.1 µM, percent relative to cAMP agonist control]	-43.8% [at 30.8 µM]		
Cc1ccc(NC(=O)CN2C(=O)S/C(=C\c3cccn3-c3cccc(C(=O)O)c3)C2=O)cc1C	inactive		0.019 µM (active)	3.81% [at 17.1 µM, percent relative to cAMP agonist control]	-10.4% [at 30.8 µM]		
O=C1Cc2ccccc2C(=O)N1	inactive	inactive	inactive			inactive	
Cc1cc(C)cc(OCC(=O)OCC(=O)NC2CCCCCCC2)c1	inactive	inactive	inactive				
C[C@@H]1CN([C@@H](C)CO)C(=O)c2ccccc2-c2ccccc2CO[C@@H]1CN(C)S(=O)(=O)c1ccc(C(F)(F)F)cc1	inactive		inactive	1.26% [at 17.1 µM, percent relative to cAMP agonist control]			
Cc1ccc(C2c3c(-c4cc(C)ccc4O)n[nH]c3C(=O)N2Cc2ccco2)cc1 (stereo not drawn)	inactive	inactive					inactive [at 12.7 µM]
C#Cc1ccc([C@@H]2C=C(C(=O)OCC=C)O[C@H](OCc3ccc(CO)cc3)C2)cc1	inactive		inactive	-0.524% [at 17.1 µM, percent relative to cAMP agonist control]	-8.75% [at 30.8 µM]		
O=C1C(Cl)=C(NS(=O)(=O)c2ccc([N+](=O)[O-])cc2)C(=O)c2ccccc21	inactive		inactive	8.93% [at 17.1 µM, percent relative to cAMP agonist control]	11.7% [at 30.8 µM]		
COC(=O)C1(C)CC1(c1ccccc1)c1ccccc1 (stereo not drawn)	inactive		inactive	12.4% [at 17.1 µM, percent relative to cAMP agonist control]	1.55% [at 30.8 µM]		
O=C1CCCC2=C1C(c1ccc(O)c(O)c1)Nc1ccc3ccccc3c12 (stereo not drawn)	inactive	inactive	inactive			inactive	
CCCC(=O)OC1CC(C)N(C(=O)c2ccccc2)c2ccc(C)cc21 (stereo not drawn)	inactive		3.38 µM (active)	-2.84% [at 17.1 µM, percent relative to cAMP agonist control]	-2.85% [at 30.8 µM]		
O=C(O)c1ccc(N/N=C/c2ccc(-c3ccccc3Cl)o2)cc1	inactive		inactive	7.2% [at 17.1 µM, percent relative to cAMP agonist control]	1.4% [at 30.8 µM]		
COCCNc1nc2cc(-c3ccsc3)sc2c(=O)n1C	inactive	inactive	inactive			inactive	
Cc1ccc(Nc2c(-c3ccccn3)nc3cccc(C)n23)cc1	inactive	inactive	inactive			inactive	
CCOC(=O)c1ccc(NC(=O)CC2Nc3cccc4cccc(c34)NC2=O)cc1 (stereo not drawn)	inactive	inactive	inactive			inactive	
O=C(Nc1cccc(NC(=O)c2cccs2)c1)c1ccc(Br)o1	inactive	inactive	inactive				
COc1ccc2ccc(C(C)(C(C)=O)C(=O)OC(C)C)cc2c1 (stereo not drawn)	inactive		inactive	5.56% [at 17.1 µM, percent relative to cAMP agonist control]	-29.5% [at 30.8 µM]		
NS(=O)(=O)c1ccc2c(c1)C1C=CCC1C(C1CC=CCC1)N2 (stereo not drawn)	inactive		inactive	6.51% [at 17.1 µM, percent relative to cAMP agonist control]			
Cc1ccc(NC(=O)c2sc3nc(-c4ccncc4)ccc3c2N)cc1	inactive	inactive	inactive			inactive	
CCCCN1CC(c2nc3ccccc3n2CCCCOc2cc(C)ccc2C)CC1=O (stereo not drawn)	inactive	inactive	inactive			inactive	
